According to PubChem BioAssay (NCATS):
Inconclusive results are not listed. A number with no mark means an inactive call. Calls of active or inactive are those of the source. Calls come from the whole dose curve; as a rule, active = well fitted cell-killing curve with a large enough effect; inconclusive = small, poorly fitted or top-dose-only effect, or effect the other way; inactive = no such curve, though single readings can be large or run the other way. Non-standard residues stand in square brackets, D forms with d. Residues, ends and D or L forms follow the SMILES beside them. *: point of attachment. Sta = CC(C)C[C@H](N)[C@@H](O)CC(=O)O; Isovaleryl = CC(C)CC(=O)*

Test: Quantitative High-Throughput drug screen in 47 multiple myeloma cell lines against the NCATS MIPE library collection: XG1_PLB cell viability assay (AID 1919866); note: nearly all actives have a fitted effect of over 35% in size
Details: CellTiter-Glo ATP, 48 h; series mostly up to 45.8 µM; viability: at the top concentration
Text: PI: Beverly A. Mock Ph.D.
Laboratory of Cancer Biology and Genetics,
Center for Cancer Research, National Cancer Institute,
National Institute of Health, Bethesda, Maryland
Drug resistance and disease progression are common in multiple myeloma (MM) patients, underscoring the need for new therapeutic combinations. […] We hypothesized that effective combinations would reduce MYC expression and enhance p16 activity. […] These preclinical data identify potentially useful drug combinations for evaluation in drug-resistant MM and reveal potential mechanisms of combined drug sensitivity.
Described herein is the primary MIPE qHTS used to cherrypick compounds. Validated compounds were then further tested for potential synergistic activiy.
[1] Peat TJ, Gaikwad SM, Dubois W, Gyabaah-Kessie N, Zhang S, Gorjifard S, Phyo Z, Andres M, Hughitt VK, Simpson RM, Miller MA, Girvin AT, Taylor A, Williams D, D'Antonio N, Zhang Y, Rajagopalan A, Flietner E, Wilson K, Zhang X, Shinn P, Klumpp-Thomas C, McKnight C, Itkin Z, Chen L, Kazandijian D, Zhang J, Michalowski AM, Simmons JK, Keats J, Thomas CJ, Mock BA. Drug combinations identified by high-throughput screening promote cell cycle transition and upregulate Smad pathways in myeloma. Cancer Lett. 2023 Aug 1;568:216284. doi: 10.1016/j.canlet.2023.216284. Epub 2023 Jun 24. PMID: 37356470; PMCID: PMC10408729.
SEQUENCE No. (e.g., 1, 2, 3, etc.); […] (e.g., Cells, Incubation, Reagent, etc.); VALUE and DESCRIPTION.
1; Cells; 5 uL; white, solid bottom 1536-well Greiner assay plate.
2; Compounds; 23 nL; Kalypsis pin tool (Wako USA) equipped with a 1536-well pin head to transfer to the assay plates.
3; Incubation; 48 hours; 37C incubation.
4; Reagent;5uL; CellTiter Glo (Promega).
5; Detector; 425V; Luminescence; Viewlux PerkinElmer.
NOTES (numbers refer to Sequence numbers above)
1. The cell-based screening methods employed in this study were like those previously published. Briefly, the corresponding myeloma cell lines were screened in 1,536-well plates with 500 cells, 5-uL per well for inhibition of cell viability (assessed by measuring ATP levels with CellTiterGlo).
2. NCATS MIPE 4.0 library of approved and investigational drugs were added using the Kalypsis pin tool. Wells treated with DMSO only for 100% viability and media only for 0% viability were used as controls.
3. The assay plates were covered and incubated for 48 hours in a 37C, 5% CO2 incubator with controlled humidity.
4. After 48 hours, CellTilter-GloTM luminescent substrate mix (Promega) reagent was added to the assay plate and plates we incubated for 5 min at room temperature.
5. Signal was measured as median relative luminescence units on a ViewLux (PerkinElmer) multiplate reader.
[1] Heske CM, Davis MI, Baumgart JT, Wilson K, Gormally MV, Chen L, Zhang X, Ceribelli M, Duveau DY, Guha R, Ferrer M, Arnaldez FI, Ji J, Tran HL, Zhang Y, Mendoza A, Helman LJ, Thomas CJ. Matrix Screen Identifies Synergistic Combination of PARP Inhibitors and Nicotinamide Phosphoribosyltransferase (NAMPT) Inhibitors in Ewing Sarcoma. Clin Cancer Res. 2017 Dec 1;23(23):7301-7311. doi: 10.1158/1078-0432.CCR-17-1121. Epub 2017 Sep 12. PMID: 28899971; PMCID: PMC6636827.
Potency is the fitted concentration of half-maximal effect.

Question: Which Potency does the source give for `CC(C)C[C@H](NC(=O)[C@H](Cc1ccccc1)NC(=O)c1cnccn1)B(O)O` here?
Answer: 0.0105 µM (active)

Question: For `Clc1ccc(C(Cn2ccnc2)OCc2c(Cl)cccc2Cl)c(Cl)c1` (stereo not given), which Potency is on record?
Answer: 20.9 µM (active)

Question: With `O=c1c(O)c(-c2ccc(O)cc2O)oc2cc(O)cc(O)c12` as the compound, how does the Potency read?
Answer: 0.833 µM (active)

Question: For `CC1Cc2ccccc2N1NC(=O)c1ccc(Cl)c(S(N)(=O)=O)c1` (stereo not given), which “viability” value is on record?
Answer: 115%

Question: Which Potency does the source give for `CC(C)CC(=O)N[C@H](C(=O)N[C@H](C(=O)N[C@@H](CC(C)C)[C@@H](O)CC(=O)N[C@@H](C)C(=O)N[C@@H](CC(C)C)[C@@H](O)CC(=O)O)C(C)C)C(C)C` (Isovaleryl-VV[Sta]A[Sta]-OH) here?
Answer: 16.6 µM (active)

Question: With `COC1=C(OC)C(=O)C(CCCCCCCCCCO)=C(C)C1=O` as the compound, how does the Potency read?
Answer: 16.6 µM (active)

Question: With `COc1cc(OC)c(C(=O)CCCN2CCCC2)c(OC)c1` as the compound, how does the “viability” value read?
Answer: 108%

Question: Which Potency does the source give for `O=Nc1c(-c2c(O)[nH]c3cc(Br)ccc23)[nH]c2ccccc12` here?
Answer: 5.9 µM (active)

Question: For `CCOC(=O)C1=C[C@@H](OC(CC)CC)[C@H](NC(C)=O)[C@@H](N)C1`, which “viability” value is on record?
Answer: 108%

Question: For `COc1cc2c(N3CCN(C(=O)Nc4ccc(OC(C)C)cc4)CC3)ncnc2cc1OCCCN1CCCCC1`, which Potency is on record?
Answer: 13.2 µM (active)

Question: For `N[C@@H](Cc1cc(I)c(Oc2cc(I)c(O)c(I)c2)c(I)c1)C(=O)O`, which “viability” value is on record?
Answer: 97.5%

Question: Which Potency does the source give for `CC1(C)CCC(C)(C)c2cc(NC(=O)c3ccc(C(=O)O)cc3)ccc21` here?
Answer: 3.72 µM (active)

Question: For `CC(C)c1nc(CN(C)C(=O)N[C@H](C(=O)N[C@@H](Cc2ccccc2)C[C@H](O)[C@H](Cc2ccccc2)NC(=O)OCc2cncs2)C(C)C)cs1`, which “viability” value is on record?
Answer: 83.6%

Question: With `Cc1cccc(C)c1OCC(=O)N[C@@H](Cc1ccccc1)[C@@H](O)C[C@H](Cc1ccccc1)NC(=O)[C@H](C(C)C)N1CCCNC1=O` as the compound, how does the Potency read?
Answer: 20.9 µM (active)

Question: Which Potency does the source give for `CCCCCCCCOc1ccccc1C(=O)Nc1ccc(C(=O)OCC[N+](C)(CC)CC)cc1` here?
Answer: 16.6 µM (active)

Question: With `CC1(C)C(=O)N(CCN2CCC(C(=O)c3ccc(F)cc3)CC2)c2ccccc21` as the compound, how does the Potency read?
Answer: 14.8 µM (active)

Question: Which Potency does the source give for `Cc1c(C(=O)NN2CCCCC2)nn(-c2ccc(Cl)cc2Cl)c1-c1ccc(Cl)cc1` here?
Answer: 26.4 µM (active)

Question: With `CCN(CCO)CCCC(C)Nc1ccnc2cc(Cl)ccc12` (stereo not given) as the compound, how does the “viability” value read?
Answer: 115%

Question: Which “viability” value does the source give for `O=C(O)c1cccnc1Nc1cccc(C(F)(F)F)c1` here?
Answer: 95.2%

Question: For `Cc1nc(Nc2ncc(C(=O)Nc3c(C)cccc3Cl)s2)cc(N2CCN(CCO)CC2)n1`, which Potency is on record?
Answer: 16.6 µM (active)

Question: With `O=C1c2c(O)cc(O)cc2OC(c2ccc(O)c(O)c2)C1O` (stereo not given) as the compound, how does the “viability” value read?
Answer: 117%

Question: With `C[Se]CCC(N)C(=O)O` (stereo not given) as the compound, how does the “viability” value read?
Answer: 89.7% [at 92.2 µM]

Question: With `O=C(CCc1ccc(O)cc1)c1c(O)cc(O)cc1O` as the compound, how does the Potency read?
Answer: 0.132 µM (active)

Question: Which “viability” value does the source give for `CNC[C@H](O)c1ccc(O)c(O)c1` here?
Answer: 124% [at 92.2 µM]

Question: For `Clc1ccc(C(Cn2ccnc2)OCc2ccc(Sc3ccccc3)cc2)c(Cl)c1` (stereo not given), which Potency is on record?
Answer: 23.5 µM (active)

Question: Which Potency does the source give for `NCCCCNCCCN` here?
Answer: 20.9 µM (active)

Question: For `O=c1oc2cc(O)ccc2s1`, which “viability” value is on record?
Answer: 113%

Question: Which “viability” value does the source give for `Clc1ccc2c(N3CCN(CCCN4CCN(c5ccnc6cc(Cl)ccc56)CC4)CC3)ccnc2c1` here?
Answer: 120% [at 23.2 µM]

Question: With `CC(=O)NC[C@H]1CN(c2ccc(N3CCOCC3)c(F)c2)C(=O)O1` as the compound, how does the “viability” value read?
Answer: 116%

Question: For `Cc1cc(O)c2c(c1)C(=O)c1cc(O)cc(O)c1C2=O`, which “viability” value is on record?
Answer: 119%

Question: Which Potency does the source give for `Cc1cc(Cl)ccc1OCCCC(=O)NO` here?
Answer: 1.05 µM (active)

Question: With `CCCc1cc(=O)[nH]c(=S)[nH]1` as the compound, how does the “viability” value read?
Answer: 107%

Question: With `c1ccc2[nH]c(-c3cscn3)nc2c1` as the compound, how does the “viability” value read?
Answer: 113%

Question: Which “viability” value does the source give for `CC(C)c1ccc2oc3nc(N)c(C(=O)O)cc3c(=O)c2c1` here?
Answer: 86.6%

Question: For `CC1(C)NC(=O)N(c2ccc([N+](=O)[O-])c(C(F)(F)F)c2)C1=O`, which “viability” value is on record?
Answer: 99.5%

Question: With `Cc1ccc(C)c(OCCCC(C)(C)C(=O)O)c1` as the compound, how does the Potency read?
Answer: 16.6 µM (active)

Question: With `O=C(NCC1CCCCN1)c1cc(OCC(F)(F)F)ccc1OCC(F)(F)F` (stereo not given) as the compound, how does the Potency read?
Answer: 3.32 µM (active)

Question: Which Potency does the source give for `COc1c2occc2cc2ccc(=O)oc12` here?
Answer: 5.9 µM (active)

Question: Which Potency does the source give for `Cn1c(NCCN(CCO)CCCc2ccc([N+](=O)[O-])cc2)cc(=O)n(C)c1=O` here?
Answer: 26.4 µM (active)

Question: Which Potency does the source give for `O=C(NC(Cc1cc(=O)[nH]c2ccccc12)C(=O)O)c1ccc(Cl)cc1` (stereo not given) here?
Answer: 23.5 µM (active)
